Pf Dd2 growth – P. falciparum Dd2 growth inhibition; SYBR Green, 72 h; stronger effect = lower value; activity change, % at 10 µM; 2.3% of 94,000 active; AID 1159554; in the data active means activity change below about -80%; inconclusive means no clear call, values can overlap the other calls
C diff HTS – inhibitors of Clostridium difficile growth; AID 1259249; Clostridium difficile clinical isolate growth, OD600, 24 h; stronger effect = lower value; growth activity, negative = inhibition, % at 16 µg/mL (by protocol); 0.25% of 86,000 active;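 active means mean growth activity at or below -80% and every replicate also at or below -80%; inconclusive means mean at or below -80% but some replicate above -80%; inactive means mean growth activity above -80%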
T cruzi growth-1 – blocks T. cruzi growth in NIH3T3 culture | inhibition, % at 8.34 µM | T. cruzi beta-gal in NIH3T3, GalScreen luminescence, 90 h | 5.9% of 77,000 active;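 active means mean inhibition above about 93%, with at least 55% of replicates each passing it, limit read from the data, passing the limit was not always enough; inconclusive means only one of those two conditions holds; inactive means neither condition holds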
T cruzi growth-2 – inhibitors of T. cruzi proliferation. shares compounds with T cruzi growth-1. T. cruzi beta-gal in NIH3T3, GalScreen luminescence, 90 h. inhibition, % at 8.35 µM. 72% of 5,600 active. AID 651739;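 active means mean replicate inhibition above about 95% and at least 55% of replicates individually reaching it, limit read from the data; inconclusive means only one of the two criteria is met; inactive means neither criterion is met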
T cruzi growth-3 – blocks T. cruzi growth in NIH3T3 host cells; shares compounds with T cruzi growth-1; T. cruzi beta-gal in NIH3T3, GalScreen luminescence, 90 h; inhibition, % at 2.09 µM; 21% of 5,600 active;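 active means mean inhibition above about 95%, with at least 55% of replicates also reaching it, limit read from the data; inconclusive means meets just one of the two conditions; inactive means meets neither condition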
3T3 cytotox – kills mouse NIH/3T3 fibroblasts | NIH/3T3 viability, CellTiter-Glo ATP luminescence, 90 h | 14% of 5,600 active | cytotoxicity (signal decrease), % at 8.35 µM | shares compounds with T cruzi growth-1 | AID 651742;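 active means mean signal decrease across replicates above about 35% based on untreated-well scatter, with enough replicates individually passing, limit read from the data; inconclusive means no rule stated though some were filed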
3T3 cytotox 2 – kills mouse NIH/3T3 fibroblasts; shares compounds with T cruzi growth-1; NIH/3T3 viability, CellTiter-Glo ATP luminescence, 90 h; inhibition, % at 24.9 µM; 56% of 5,600 active; AID 651744;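 active means mean loss of cell viability signal at or above a set limit, and enough replicates individually reaching it; inconclusive means meets only the mean limit or only the replicate share; inactive means meets neither condition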
A number is an active result; i = inactive; ? = inconclusive; nt = not tested or not shown. Compounds with a hit are over-represented: about 6.7% of the library has one in this group of screens.

SMILES	Pf Dd2 growth	C diff HTS	T cruzi growth-1	T cruzi growth-2	T cruzi growth-3	3T3 cytotox	3T3 cytotox 2
C[C@H](CO)N1C[C@H](C)[C@@H](CN(C)C(=O)Nc2ccc3c(c2)OCO3)Oc2ccc(NS(=O)(=O)c3cccs3)cc2C1=O	i	nt	i	nt	nt	nt	nt
C[C@H]1CN([C@@H](C)CO)C(=O)Cc2cc(NC(=O)CCN3CCOCC3)ccc2O[C@H]1CN(C)S(=O)(=O)c1ccc(Cl)cc1	i	i	i	nt	nt	nt	nt
COc1ccc(S(=O)(=O)Nc2ccc3c(c2)C(=O)N([C@@H](C)CO)C[C@@H](C)[C@@H](CN(C)S(=O)(=O)c2cccs2)O3)cc1	i	i	i	nt	nt	nt	nt
COc1ccccc1-c1ccc2c(c1)[C@H]1[C@H](CCN1C(=O)C1CCCC1)[C@H](CO)N2	i	i	nt	nt	nt	nt	nt
COc1ccc(C#Cc2ccc3c(c2)[C@H]2[C@H](CCN2C(=O)C2CCCCC2)[C@H](CO)N3)cc1	i	i	i	nt	nt	nt	nt
O=C(C1CCCC1)N1CCCCN2[C@H](CO)[C@@H](c3ccc(-c4cccc(F)c4)cc3)[C@H]2C1	i	i	111	104	i	i	104
C[C@@H]1CCCCO[C@@H](CN(C)S(=O)(=O)c2cccs2)[C@@H](C)CN([C@@H](C)CO)C(=O)c2cc(NC(=O)Nc3ccc4c(c3)OCO4)ccc2O1	i	i	i	nt	nt	nt	nt
C[C@H](CO)N1C[C@H](C)[C@@H](CN(C)Cc2ccc(C(=O)O)cc2)Oc2ccc(NC(=O)C3CC3)cc2C1=O	i	i	i	nt	nt	nt	nt
C[C@@H]1CN([C@@H](C)CO)S(=O)(=O)c2ccc(C#CCN(C)C)cc2O[C@H]1CN(C)Cc1ccc2c(c1)OCO2	i	i	111	102	i	45	104
C[C@H]1CN([C@@H](C)CO)C(=O)c2cc(NC(=O)Nc3ccc(C(F)(F)F)cc3)ccc2O[C@H]1CN(C)S(=O)(=O)c1cccs1	i	i	123	103	i	i	85
C[C@@H]1CN([C@@H](C)CO)C(=O)c2cc(NC(=O)Nc3cccc4ccccc34)ccc2O[C@@H]1CN(C)Cc1ccc(C(F)(F)F)cc1	i	i	105.9	105.6	107.1	52.8	46.0
C[C@H](CO)N1C[C@H](C)[C@@H](CN(C)C(=O)Nc2ccc(F)cc2)Oc2ccc(NS(=O)(=O)c3ccccc3)cc2CC1=O	i	i	nt	nt	nt	nt	nt
COc1ccc(-c2ccc3c(c2)O[C@@H](CN(C)C(=O)c2ccccc2F)[C@H](C)CN([C@@H](C)CO)S3(=O)=O)cc1	i	i	110.0	i	i	46.9	78.6
CCNC(=O)[C@@H]1[C@@H](CO)[C@@H]2Cn3c(ccc(C4=CCCC4)c3=O)[C@H]1N2Cc1ccncc1	i	i	i	nt	nt	nt	nt
CC(C)CC#Cc1ccc2c(c1)O[C@@H](CN(C)Cc1ccncc1)[C@H](C)CN([C@@H](C)CO)S2(=O)=O	i	i	132	97	105	i	103
COc1ccc(-c2ccc([C@@H]3[C@@H](C#N)N(C(=O)C4CCCC4)[C@H]3CO)cc2)cc1	i	i	i	nt	nt	nt	nt
C[C@H]1CN([C@@H](C)CO)S(=O)(=O)c2ccc(C#Cc3ccccn3)cc2O[C@@H]1CN(C)Cc1ccc(F)cc1	i	i	130	96	i	42	85
C[C@@H]1CN([C@@H](C)CO)C(=O)c2cc(NS(=O)(=O)c3ccccc3)ccc2O[C@@H]1CN(C)Cc1ccc2c(c1)OCO2	i	i	102	i	i	i	i
C[C@@H]1CN([C@@H](C)CO)C(=O)c2cccc(NC(=O)c3ccc(-c4nccs4)cc3)c2O[C@H]1CN(C)CC1CCCCC1	i	i	99	117	i	i	i
COCC#Cc1ccc2c(c1)O[C@H](CN(C)Cc1ccccn1)[C@H](C)CN([C@H](C)CO)S2(=O)=O	i	i	i	nt	nt	nt	nt
CC(C)CC#Cc1ccc2c(c1)O[C@@H](CN(C)C(=O)Nc1ccccc1F)[C@@H](C)CN([C@H](C)CO)S2(=O)=O	i	i	108	106	?	i	99
C[C@@H]1CCCCO[C@@H](CN(C)C(=O)Nc2ccc(C(F)(F)F)cc2)[C@@H](C)CN([C@H](C)CO)C(=O)c2cc(NS(=O)(=O)c3ccc(Cl)cc3)ccc2O1	i	i	i	nt	nt	nt	nt
C[C@H](CO)N1C[C@H](C)[C@H](CN(C)Cc2ccc(Cl)c(Cl)c2)Oc2c(NS(=O)(=O)c3ccc(F)cc3)cccc2C1=O	i	i	i	nt	nt	nt	nt
Cc1noc(C)c1NC(=O)Nc1ccc2c(c1)C(=O)N([C@@H](C)CO)C[C@H](C)[C@@H](CN(C)C(=O)Nc1ccc(C(F)(F)F)cc1)OCCCC[C@@H](C)O2	i	i	i	nt	nt	nt	nt
CO[C@@H]1CN(C)C(=O)c2ccc(NC(=O)C3CCOCC3)cc2OC[C@@H](C)NC[C@H]1C	i	nt	i	nt	nt	nt	nt
SMILES	Pf Dd2 growth	C diff HTS	T cruzi growth-1	T cruzi growth-2	T cruzi growth-3	3T3 cytotox	3T3 cytotox 2
CN(C)CCCNC(=O)C[C@@H]1CC[C@H]2[C@@H](COC[C@@H](O)CN2CC2CCCCC2)O1	i	i	nt	nt	nt	nt	nt
CC(=O)N1[C@H](C(=O)NC2CCC2)[C@@H](CO)[C@@H]2Cn3c(ccc(-c4ccccc4)c3=O)[C@@H]21	i	i	i	nt	nt	nt	nt
O=C(c1cccnc1)N1CCCCN2[C@H](C1)[C@@H](c1ccc(C#Cc3cccnc3)cc1)[C@@H]2CO	i	i	i	nt	nt	nt	nt
COc1cccc(-c2ccc3c(c2)O[C@@H](CN(C)Cc2cncnc2)[C@H](C)CN([C@@H](C)CO)S3(=O)=O)c1	i	i	i	nt	nt	nt	nt
Cc1cccc(S(=O)(=O)N2CCCCN3[C@H](CO)[C@@H](c4ccc(C#CC(C)C)cc4)[C@@H]3C2)c1	i	i	118	101	98	i	49
Cc1ccc(S(=O)(=O)Nc2ccc3c(c2)C(=O)N([C@H](C)CO)C[C@H](C)[C@@H](CN(C)C(=O)Cc2ccccc2)OCCCC[C@H](C)O3)cc1	i	nt	i	nt	nt	nt	nt
C[C@H](CO)N1C[C@H](C)[C@H](CN(C)S(=O)(=O)c2cn(C)cn2)Oc2ccc(NC(=O)c3ccncc3)cc2C1=O	i	i	i	nt	nt	nt	nt
COc1cccc(-c2ccc([C@H]3[C@@H](C#N)N(C(=O)Cc4ccccc4)[C@@H]3CO)cc2)c1	i	i	97	110	i	i	43
CCCC#Cc1ccc([C@@H]2[C@@H](CO)N(C(=O)C3CCOCC3)[C@H]2C#N)cc1	i	i	i	nt	nt	nt	nt
Cc1cccc(S(=O)(=O)N2CCCCN3[C@H](CO)[C@H](c4ccc(C#C[C@@H](C)O)cc4)[C@H]3C2)c1	i	i	i	nt	nt	nt	nt
C[C@@H]1CN([C@H](C)CO)C(=O)c2cc(NC(=O)Cc3cn(C)c4ccccc34)ccc2O[C@@H]1CN(C)Cc1ccc(C(=O)Nc2ccccc2N)cc1	i	nt	i	nt	nt	nt	nt
CCCC#Cc1ccc2c(c1)O[C@@H](CN(C)C(=O)CC1CC1)[C@H](C)CN([C@@H](C)CO)S2(=O)=O	i	i	?	106	i	i	49
COc1ccc(C#Cc2ccc3c(c2)O[C@H](CN(C)C(=O)NC2CCCCC2)[C@H](C)CN([C@H](C)CO)S3(=O)=O)cc1	i	i	?	?	113	i	i
C[C@@H]1CN([C@H](C)CO)S(=O)(=O)c2ccc(-c3ccccc3)cc2O[C@H]1CN(C)S(=O)(=O)c1ccccc1F	i	i	112	?	i	64	37

Screening results from PubChem.
